Screening results as filed in PubChem BioAssay.
RORgamma inh: inhibitors of mouse ROR gamma transcriptional activity | P51450 | Drosophila S2 Gal4-RORgamma UAS-luciferase reporter, 20 h | Potency, µM (doses to about 53.6 µM), for the others: at the highest dose activity change, negative = inhibition, most hits filed as inhibitors | actives 5.4% (n = 310,000) | AID 2551; further: on the % scale 0 is the no-effect control and ±100 the full control effect; nearly all actives have a fitted effect of over 60% in size
Target sequence (P51450 whole entry, looked up, the tested form may be a part): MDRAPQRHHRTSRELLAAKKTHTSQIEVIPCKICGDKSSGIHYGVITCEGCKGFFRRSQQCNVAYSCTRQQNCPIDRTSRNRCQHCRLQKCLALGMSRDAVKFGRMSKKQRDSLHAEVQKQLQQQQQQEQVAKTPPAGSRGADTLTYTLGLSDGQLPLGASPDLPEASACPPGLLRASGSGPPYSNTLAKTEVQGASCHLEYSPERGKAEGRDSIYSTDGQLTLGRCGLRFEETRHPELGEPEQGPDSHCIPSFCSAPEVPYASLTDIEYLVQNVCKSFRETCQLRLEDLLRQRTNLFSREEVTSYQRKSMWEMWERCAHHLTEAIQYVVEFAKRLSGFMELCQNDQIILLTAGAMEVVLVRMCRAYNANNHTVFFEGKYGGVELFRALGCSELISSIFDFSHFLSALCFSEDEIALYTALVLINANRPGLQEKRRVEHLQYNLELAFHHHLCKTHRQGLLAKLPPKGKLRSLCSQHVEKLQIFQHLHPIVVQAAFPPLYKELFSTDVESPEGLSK
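Stably transfected Drosophila Schneider cells are the test system, with ROR gamma fused to Gal4 and luciferase under UAS control; luminescence is read after 20 hr of 700 uM copper sulfate induction at ambient temperature.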
Gal4-VP16 FLuc: counter-screen for ROR gamma inhibitors: Gal4-VP16 reporter; Drosophila S2 Gal4-VP16 UAS-luciferase, luminescence, 20 h; Potency, µM (titrated, usually from 53.6 µM), inactives show at the highest dose activity, negative = inhibition, most hits filed as inhibitors; actives 3.5% (n = 310,000);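 further: Gal4-VP16 expression switched on by copper sulfate through the metallothionein promoter; on the % scale 0 is the no-effect control and ±100 the full control effect; nearly all actives have a fitted effect of over 50% in size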
ClpP mod: qHTS Assay for Activators of ClpP | ATP-dependent Clp protease proteolytic subunit (Bacillus subtilis (strain 168)), P80244 | purified B. subtilis ClpP, FRET peptide cleavage, 20 min | Potency, µM (doses to about 57.5 µM), inactives show top-dose activity change, negative = active | actives 1.9% (n = 340,000) | AID 651965, 2013; active means well fitted falling curve with a large enough effect; inconclusive means small, poorly fitted or top-dose-only effect; inactive means no such curve, though single readings can be large or run the other way; further: the source files actives as falling curves though it sought activators and does not explain the sign; nearly all actives have a fitted effect of over 65% in size
Target sequence (P80244 whole entry, looked up): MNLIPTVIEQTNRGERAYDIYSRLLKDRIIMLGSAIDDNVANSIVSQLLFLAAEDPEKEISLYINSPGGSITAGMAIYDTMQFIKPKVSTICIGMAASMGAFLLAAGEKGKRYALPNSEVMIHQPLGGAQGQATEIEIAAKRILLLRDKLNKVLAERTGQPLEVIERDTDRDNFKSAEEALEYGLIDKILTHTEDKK
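ClpP 10 microg/mL final, pH 8 Tris/KCl buffer with BSA, glycerol, Tween-20; compound pinned in; FRET-FV substrate; RT 20 min; Ex320/Em430; ΔFRET vs ADEP 5.8 microM, DMSO, no enzyme.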
PINK1 expr mod: PINK1 expression modulation. AID 624263. PINK1 immunofluorescence, high-content cytometry, 24 h. actives 0.2% (n = 410,000). Potency, µM (doses to about 76.6 µM), for the others: at the top dose activation (PINK1 increase), hits mostly activators; active means well fitted activation curve with a large enough effect; inconclusive means small, poorly fitted or top-dose-only effect; cell line not stated here; further: % of control where 0% means no effect; nearly all actives have a fitted effect of over 65% in size
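Compound titrations (5 concentrations, 24 h) on a stable cell line; DMSO and CCCP controls. Endpoint: fixed-cell PINK1 immunofluorescence with mitochondrial, cell and nuclear markers, scanned by microplate cytometer.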
Sfp inh: inhibitors of Bacillus subtilis Sfp phosphopantetheinyl transferase; Q9F4F7; Biochemical Sfp PPTase activity, qHTS; Potency, µM, for the others: largest response in the series, negative = inhibition, usual class: inhibitors; actives 3.5% (n = 310,000); AID 1490;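 further: the enzyme is Sfp with the accession as filed and its product quenches rhodamine fluorescence; 0% = enzyme reaction without inhibitor and -100% = no enzyme wells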
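With Hepes-Na pH 7.6 buffer containing 10 mM MgCl2, Sfp (15 nM) modified BHQ-2-YbbR (12.5 uM) using rhodamine-CoA (5 uM). Two reads 30 minutes apart at 525/598 nm yielded each well's rate.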
Epigenetic reg: epigenetic control regulation, reporter derepression. murine LDR cells, GFP reporter derepression, 30 h. Potency, µM (top dose mostly 53.9 µM), inactives show top-dose GFP activation, usual class: activators. actives 0.2% (n = 280,000). AID 1865; further: % of control where 0% means no effect; nearly all actives have a fitted effect of over 60% in size
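Murine LDR cells carrying a silenced, genomically integrated CMV-driven GFP reporter were exposed to compound for 30 hours at 37 C. After PBS washes, GFP-positive cells (20–120 um objects) were counted by laser-scanning microplate cytometry.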
The depositor's hits bear a star; ? = inconclusive; . = no result shown; ! = not active in a repeat; [ ] = another dose, or the depositor's remark. An excerpt weighted towards active compounds, which were near 8.1% of everything screened. Unless noted, the call rests on the fitted dose curve; in most records, active means well fitted curve in the direction sought with a large enough effect; inconclusive means small, poorly fitted or top-dose-only effect, or another doubt; inactive means no such curve, though single readings can be large; an effect the other way counts as inactive or inconclusive. Potency means the concentration at half of the fitted maximal effect.

SMILES | RORgamma inh | Gal4-VP16 FLuc | ClpP mod | PINK1 expr mod | Sfp inh | Epigenetic reg
CCCCn1c(/C=C/c2ccco2)nc2ccccc21 | 13µM* | ? | -30% | -1% | -25% | ?
CCc1ccc2nc(NC(=O)c3cc(C)on3)sc2c1 | 5.6µM* | ? | -4% | 4% | 5% | 5%
COc1cc(Br)cc(/C=C/c2ccc3cccc(O)c3n2)c1OC | 2.5µM* | ? | -1% | 19% | 14% | .
COc1ccc2nc(-c3cccc(N)c3)[nH]c2c1 | ? | 13µM* | ? | -1% | -21% | -1%
Cc1ccc(C)c(N2CCN(C(=O)Cn3cnc4nc5c(cc4c3=O)CCCC5)CC2)c1 | . | . | -5% | 0% | . | -1%
CC(=O)Nc1ccc(C(=O)NN2C(=O)c3ccccc3C2=O)cc1 | -15% | 8% | -2% | 2% | 1% | 0%
Cc1cccc(Oc2ncnc3onc(C)c23)c1 | 45% | -1% | 0% | -1% | 7% | -7%
CC(=O)C(Cl)C(=O)Nc1ccccc1 (stereo not drawn) | ? | ? | -1% | 4% | ? | ?
CC(C)(C)OC(=O)NNC(=S)NCc1ccc(Cl)cc1 | 14µM* | ? | -1% | 1% | 9% | -1%
Cc1cccc(NC(=O)c2cccc(C(=O)Nc3cccc(C)c3)n2)c1 | . | . | . | 7% | . | .
CCCNC(=O)c1c2c(nc3ccccc13)C(=O)N(C1CCCCC1)C2 | . | . | ? | 1% | . | 3%
COc1ccc(/C(C)=N/N2C(=O)c3ccccc3NC2c2ccc(O)c(OC)c2)cc1 (stereo not drawn) | ? | -16% | -6% | 0% | 10% | -1%
O=S(=O)(Nc1nc2ccccc2nc1N1CCc2ccccc2C1)c1ccc(Br)cc1 | 7.9µM* | ? | 1% | ? | -15% | -1%
O=C(Nc1ccc(Br)cc1F)c1cc(S(=O)(=O)NC2CCCC2)ccc1F | . | . | -3% | 0% | . | 10%
COc1cccc(NC(=S)N2CCN(c3ccc([N+](=O)[O-])cc3)CC2)c1 | 0% | 7% | . | 0% | 29% | 8%
O=C(NC(=S)NCC1CCCO1)c1ccc(Cl)cc1 (stereo not drawn) | 11µM* | ? | -5% | 1% | 11% | 1%
Cc1cc(C)cc(-n2c(C)cc(/C=N/NC(=O)CN(c3c(C)cccc3C)S(C)(=O)=O)c2C)c1 | 13µM* | -20% | -12% | 4% | 3% | 0%
Cn1c(SCC(=O)N/N=C/C=C\c2ccco2)nc2ccccc21 | 0.4µM* | ? | 0% | -1% | -65% | -2%
CN1/C(=C/C(=O)c2cccs2)Sc2ccccc21 | ? | ? | . | . | -13% | -1%
O=C(Nc1ccccc1C(=O)OCc1cc(=O)n2ccsc2n1)c1ccc(Cl)cc1 | . | . | -28% | 1% | . | -3%
CCOc1ccc(NC(=O)N2CCN(c3nnc(C)c4c(C)n(-c5ccccc5)nc34)CC2)cc1 | . | . | -5% | -1% | . | 5%
CCOC(=O)c1c(NC(=O)c2cccs2)sc2c1CCCC2 | -5% | -2% | -6% | 1% | 16% | -1%
Oc1cc2cc(-c3csc(-c4ccc(F)cc4)n3)cc3c2n1CCC3 | . | . | -7% | 0% | . | .
Cc1c(Cl)cn2c(=O)cc(CN3CCN(c4ccccc4)CC3)nc2c1Cl | 2% | 6% | . | 3% | -25% | 1%
COc1cc(NC(=O)C2CCN(S(=O)(=O)c3ccc4c(c3)CCCC(=O)N4)CC2)cc(OC)c1 | . | . | -3% | -1% | . | 0%
SMILES | RORgamma inh | Gal4-VP16 FLuc | ClpP mod | PINK1 expr mod | Sfp inh | Epigenetic reg
Cc1cccc(CS(=O)(=O)Cc2ccc(C(=O)NCc3ccc(F)cc3)o2)c1 | . | . | 0% | 0% | . | 4%
Cc1cccc(N2C(=O)c3cccc4c(N5CCCCC5)c([N+](=O)[O-])cc(c34)C2=O)c1C | -13% | -11% | 4% | 3% | 2% | 1%
CCOc1ccc(NC(=O)CSc2nnc3scc(-c4ccccc4)n23)cc1 | . | . | -1% | -1% | . | -1%
Fc1ccc(-c2nnc(NC3=NCCCCC3)o2)cc1 | 2.8µM* | ? | 1% | 1% | 21% | -1%
O=C(NCc1ccccc1Cl)c1cc(=O)[nH]c2ccc(S(=O)(=O)N3CCCCC3)cc12 | . | . | 0% | 2% | . | 8%
COC(=O)[C@H]1C[C@@H]1[C@H](NS(=O)(=O)c1ccccc1)c1ccccc1 | 33% | 1% | 2% | 0% | 71µM*! | -2%
Cc1cccc(/C=N/NC(=O)c2cccc(NC(=O)c3ccccc3)c2)n1 | -17% | -4% | . | -1% | 1% | .
CCN1CCN(C(c2ccc(C(F)(F)F)cc2)c2ccc3cccnc3c2O)CC1 (stereo not drawn) | 1.1µM* | 1.3µM* | -2% | 13% | -23% | .
S=c1[nH]nc(COc2ccc(Cl)cc2)n1C1CCCCC1 | 1.1µM* | 0.79µM* | -2% | ? | 16% | 1%
Cc1cc(S(=O)(=O)N2CCN=C2c2ccccc2)c(C)cc1Cl | 1.3µM* | -8% | 0% | 0% | -15% | -1%
O=C(COc1ccccc1C(=O)Nc1ccccc1)Nc1ccc(Br)cc1 | . | . | -5% | -1% | . | .
COCCn1c(C)cc(C2=NNC(=Nc3ccc(Cl)cc3Cl)SC2)c1C | -1% | -4% | -3% | 18%[38.3 µM] | 56µM* | -1%
COc1ccc(CCNC(=O)C2CCN(S(=O)(=O)c3ccc(-n4cnnn4)cc3)CC2)cc1OC | 11% | 6% | 0% | 4%[38.3 µM] | 9% | -3%
CCOC(=O)c1[nH]c2ccc(OCC)cc2c1NC(=O)CN1CCCC(C)C1 (stereo not drawn) | 8% | -20% | 14µM* | 0% | 16% | -2%
CC(C)C[C@H](NC(=O)c1nc[nH]c1C(=O)NC1CCN(C(=O)OC(C)(C)C)CC1)C(=O)OC(C)(C)C | 3.2µM* | 7.1µM* | 1% | -1% | 38% | 3%
COC(=O)c1ccccc1NC(=O)c1sc2nc(C)cc(C)c2c1NC(=O)c1ccccc1Cl | . | . | 5% | 3% | . | ?
O=C(N/N=C/c1ccccc1)c1ccc(-c2ccccc2)cc1 | 11% | 4% | -2% | 0% | 3% | .
CCCCOc1ncnc2c1[nH]c1ccc(OC)cc12 | -10% | 6% | ? | ? | 10% | -1%
COc1ccccc1CNC(=O)C(=O)NCC(c1ccc2c(c1)OCO2)N1CCOCC1 (stereo not drawn) | . | . | 1% | -1% | . | 1%
O=C(NNC(=S)NC(=O)c1ccccc1)c1cccc([N+](=O)[O-])c1 | 7.9µM* | 11µM* | -4% | 1% | 13% | .
O=C1c2ccccc2NC(c2ccco2)N1/N=C/c1ccco1 (stereo not drawn) | -26% | -8% | . | -3% | 13% | 0%
